Screening results from PubChem.
p53 reactivation – re-activators of mutant p53 | AID 504706 | 320,000 tested, 0.063% active | Potency, µM (highest dose often 92.2 µM), usual class: activators | H1299 p53-A138V BP100-luciferase reporter, luminescence, 24 h; note: nearly all actives have a fitted effect of over 45% in size
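H1299 (p53-null), stable ts p53-A138V + BP100-Luc; 1000 cells/well, Opti-MEM/10% FBS; cpd 4 pt, 1:5; 24 h, 37 deg C, 5% CO2; detection reagent 10 min RT; luminescence.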
VP16 counter – counter-screen for ROR gamma inhibitors: Gal4-VP16 reporter | Drosophila S2 Gal4-VP16 UAS-luciferase, luminescence, 20 h | Potency, µM (titrated, usually from 53.6 µM), actives largely listed as inhibitors | 310,000 tested, 3.5% active;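 note: Gal4-VP16 expression switched on by copper sulfate through the metallothionein promoter; nearly all actives have a fitted effect of over 50% in size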
RORgamma inh – inhibitors of mouse ROR gamma transcriptional activity; Drosophila S2 Gal4-RORgamma UAS-luciferase reporter, 20 h; AID 2551; Potency, µM (highest dose often 53.6 µM), usual class: inhibitors; 310,000 tested, 5.4% active; P51450; note: nearly all actives have a fitted effect of over 60% in size
Target sequence (P51450 whole entry, looked up, the tested form may be a part): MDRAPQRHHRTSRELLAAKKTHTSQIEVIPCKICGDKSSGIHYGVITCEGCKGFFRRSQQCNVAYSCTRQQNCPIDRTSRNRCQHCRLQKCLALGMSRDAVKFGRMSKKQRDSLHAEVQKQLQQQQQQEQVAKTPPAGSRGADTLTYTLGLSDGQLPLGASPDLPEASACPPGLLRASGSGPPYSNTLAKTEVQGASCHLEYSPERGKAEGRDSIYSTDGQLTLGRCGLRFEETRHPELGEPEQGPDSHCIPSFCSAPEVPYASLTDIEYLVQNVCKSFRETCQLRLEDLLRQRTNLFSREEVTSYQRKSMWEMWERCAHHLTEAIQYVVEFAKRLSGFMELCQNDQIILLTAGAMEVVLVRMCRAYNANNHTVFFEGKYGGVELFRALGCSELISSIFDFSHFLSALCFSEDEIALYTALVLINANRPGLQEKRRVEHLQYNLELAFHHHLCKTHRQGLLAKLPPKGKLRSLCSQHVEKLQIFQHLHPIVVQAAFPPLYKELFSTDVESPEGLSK
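In this cell-based reporter format, copper sulfate (700 uM final) drives Gal4–ROR gamma fusion expression from a metallothionein promoter in Drosophila Schneider cells; compounds preincubated 1 hr, reporter read after 20 hr at ambient temperature.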
CtBP-E1A blk – blocks the CtBP interaction with E1A; activity change, % (test concentration not listed); AlphaScreen GST-E1A/His-CtBP binding, 1536-well; active compounds read low; 340,000 tested, 0.49% active; in the data active = activity change below about -65%; inconclusive = mostly about -30% to -63%
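GST-E1A and His-tagged CtBP (125 nM each as 5X stock) were preincubated with pin-transferred compound for 2 h at 37 °C in the dark, then glutathione donor and nickel acceptor beads were added for 1 h before AlphaScreen reading.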
Six1-Eya2 blk – Six1/Eya2 interaction inhibition; Q15475+O00167; AlphaScreen GST-Six1/His-Eya2 binding, biochemical; active compounds read low; activity change, % (test concentration not listed); 360,000 tested, 0.56% active; AID 651725; in the data active = activity change below about -65%; inconclusive = mostly about -30% to -63%
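AlphaScreen luminescence read after one hour at 37 °C in darkness. Pin-transferred compounds met GST-Six1 and His-Eya2 protein (5X stock 250 nM/500 nM) plus glutathione donor and Ni-chelate acceptor beads (5X, 50 ug/mL).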
Large screens that a line does not name were inactive. Hits are enriched below; roughly 5.4% of the tested compounds scored in any of these assays. Unless noted, calls come from the whole dose curve; as a rule, active = well fitted curve in the direction sought with a large enough effect; inconclusive = small, poorly fitted or top-dose-only effect, or another doubt; inactive = no such curve, though single readings can be large; an effect the other way counts as inactive or inconclusive.

CN(C)c1ccc(C(O)Cc2nc3ccccc3n2C)cc1 (stereo unspecified)	none (no result: p53 reactivation)
C=CCSc1nnc(NC(=O)C23CC4CC(CC(NC(C)=O)(C4)C2)C3)s1	VP16 counter 12.6µM
CC(C)c1c(C(=O)N/N=C/c2ccc(C(F)(F)F)cc2)nnn1-c1nonc1N	p53 reactivation inconclusive, RORgamma inh inconclusive
CCc1ccc2c(Cl)c(C(=O)N/N=C/c3c[nH]c4ccccc34)sc2c1	RORgamma inh 8.9µM
CCOc1cccc(-c2c(C(=O)N/N=C/c3ccco3)nnn2-c2nonc2N)c1	VP16 counter 25µM, RORgamma inh 11µM
CC(=O)OC[C@H]1O[C@@H](Oc2cc3ccc(=O)oc3cc2OC(C)=O)[C@H](OC(C)=O)[C@@H](OC(C)=O)[C@@H]1OC(C)=O	none (no result: p53 reactivation, VP16 counter, RORgamma inh)
O=C(O)c1ccc(N/N=C/c2ccc(OC(=O)c3ccccc3Cl)cc2)cc1	VP16 counter 0.316µM, RORgamma inh 0.398µM
Cc1c(C(=O)NC2CCCc3ccccc32)oc2ccccc12 (stereo unspecified)	RORgamma inh 4.5µM
CC1CC(C)CN(C(CCc2ccccc2)C(=O)NC2CCCCC2)C1 (stereo unspecified)	none (no result: p53 reactivation, VP16 counter, RORgamma inh)
CC(=O)Nc1ccc(SCC(=O)c2c(N)n(Cc3ccccc3)c(=O)n(C)c2=O)cc1	none
CC1=C(C(=O)N2CCOCC2)CC(CC(=O)NCCc2ccccn2)C(=O)N1CCCN1CCCC1=O (stereo unspecified)	none (no result: p53 reactivation, VP16 counter, RORgamma inh)
COC(C[C@H](O)[C@H](C)[C@@H](O)COCc1ccccc1)OC	none
COc1cc(NS(=O)(=O)c2ccc(N/C=C(\C=O)c3nc4ccccc4o3)cc2)nc(OC)n1	VP16 counter inconclusive, RORgamma inh 8.9µM
COc1cc(C(=O)NCc2nnc(SCC(=O)Nc3nccs3)o2)cc(OC)c1OC	CtBP-E1A blk -78, Six1-Eya2 blk -84
CC(C)S(=O)(=O)c1cnc(-c2cccnc2)nc1N	none
O=C(CN(CC1CCCO1)C(=O)CNS(=O)(=O)c1ccc(Cl)cc1)NCc1ccc(F)cc1 (stereo unspecified)	none
Cc1nn(-c2ccccc2)c(Cl)c1/C=N/NC(N)=O	none
COc1ccc(C2(c3ccc(OC(C)=O)cc3OC(C)=O)CC(c3ccccc3)NC(=S)N2)cc1 (stereo unspecified)	Six1-Eya2 blk inconclusive
Cc1ccccc1-c1ocnc1C(=O)Nc1ccccc1NC(=O)c1ccccn1	VP16 counter 7.08µM, RORgamma inh 2.24µM
CCN(CC(=O)Nc1cc(OC)ccc1OC)Cc1nc2ccccc2c(=O)[nH]1	RORgamma inh 20µM
COc1ccc(/C=C2\CN(Cc3ccccc3)C/C(=C\c3ccc(OC)c(O)c3)C2=O)cc1O	VP16 counter inconclusive, RORgamma inh 16µM
CCOC(=O)c1ccc(NC(=O)c2cc(C)nc3ccccc23)cc1	RORgamma inh inconclusive (no result: p53 reactivation)
COc1ccccc1N=c1oc2cc(O)ccc2cc1C(N)=O	p53 reactivation inconclusive, RORgamma inh inconclusive
COC(=O)N/N=C\c1cc(Br)ccc1OCc1ccccc1	RORgamma inh inconclusive
CCC(C(=O)C(C)C(O)C(C)CCc1ccc(C)c(O)c1C(=O)O)C1OC(CC)(C2CC[C@@](O)(CC)C(C)O2)CC1C (stereo partly specified)	VP16 counter 10µM, RORgamma inh inconclusive (no result: p53 reactivation, CtBP-E1A blk, Six1-Eya2 blk)
C=CCNC(=S)NNC(=O)c1csc(CC)c1	p53 reactivation inconclusive
Cc1cc(C)cc(N2C(=O)CC(Sc3nnnn3-c3ccccc3)C2=O)c1 (stereo unspecified)	VP16 counter 7.1µM, RORgamma inh inconclusive
O=C(Nc1ccccc1C(=O)Nc1nccs1)c1ccccc1	none (no result: p53 reactivation, VP16 counter, RORgamma inh)
COc1ccc(C(=O)O/N=C2\C(=O)N(C)c3ccccc32)cc1	none (no result: p53 reactivation, VP16 counter, RORgamma inh, CtBP-E1A blk)
O=C(Nc1cccc(OC(F)(F)F)c1)C1Cc2c(-c3cccc(F)c3)ccnc2O1 (stereo unspecified)	none (no result: p53 reactivation, VP16 counter, RORgamma inh)
CCCC1S/C(=N/N=C/c2cccs2)NC1=O (stereo unspecified)	VP16 counter 0.4µM, RORgamma inh 0.22µM
COc1cc(SC)ccc1C(=O)Nc1ccc(C)cc1	VP16 counter 20µM, RORgamma inh inconclusive
Cc1cc(=O)[nH]c(N2CCCNCC2)n1	none (no result: p53 reactivation)
COC(=O)Cc1ccc(NC(=S)Nc2ccccn2)cc1	VP16 counter inconclusive, RORgamma inh 5µM
COc1ccc(C2=CC(=O)OC3(CCCCC3)O2)cc1	none
COc1ccc2c(c1)c(/C=N/Nc1ccc(C(=O)O)cc1)c(C)n2C	VP16 counter inconclusive, RORgamma inh inconclusive (no result: CtBP-E1A blk)
c1nc2nc(Nc3ccc(N4CCOCC4)cc3)nc(NC3CCCCC3)c2[nH]1	VP16 counter inconclusive (no result: p53 reactivation, CtBP-E1A blk, Six1-Eya2 blk)
CC1CN(C(=S)Nc2ccccc2)N(c2ccccc2)C1 (stereo unspecified)	RORgamma inh 11µM
CCOC(=O)c1c(S(=O)(=O)NCC(C)c2ccccc2)c(C)n(C)c1C (stereo unspecified)	none
Nc1nonc1-n1nnc(C(=O)N/N=C/c2ccccc2Cl)c1CSc1ccccc1	none
Nc1ccc(S(=O)(=O)NNC(=O)C(=O)NNc2ccccn2)cc1	CtBP-E1A blk -68.5, Six1-Eya2 blk -92.6
COc1ccc(C(=O)CNc2ccccc2CO)cc1	none
CCOC(=O)c1cnc2c(-c3ccccc3)cnn2c1N	p53 reactivation inconclusive, VP16 counter 11µM, RORgamma inh 1.6µM
COc1ccc(S(=O)(=O)NCC(=O)NCCc2ccc(OC)c(OC)c2)cc1	none (no result: p53 reactivation, VP16 counter, RORgamma inh)
COc1ccc(CCNC(=O)CCCCCn2c(SCC(N)=O)nc3cc4c(cc3c2=O)OCO4)cc1OC	none
Cc1ccc(C(=O)NNC(=O)c2cc3ccccc3cc2O)cc1	VP16 counter inconclusive, RORgamma inh 14µM (no result: p53 reactivation)
FC(F)(F)c1cccc(Nc2cc(-c3ccccc3)nc3ncnn23)c1	RORgamma inh 2µM (no result: CtBP-E1A blk)
Cc1nnc(Sc2cc(NCCO)c([N+](=O)[O-])c3nonc23)s1	VP16 counter inconclusive, RORgamma inh 3.2µM, Six1-Eya2 blk inconclusive
CC(=O)NCCNc1ncncc1-c1ccc(N(C)C)cc1	RORgamma inh inconclusive (no result: p53 reactivation, CtBP-E1A blk, Six1-Eya2 blk)
O=C1CSC(c2ccc([N+](=O)[O-])cc2)N1c1ccc(O)cc1 (stereo unspecified)	RORgamma inh inconclusive
COC(=O)N1CCC2(CCN(C(=O)Nc3ccc(OC)cc3)CC2)CC1	none (no result: p53 reactivation, CtBP-E1A blk, Six1-Eya2 blk)
Cc1ccc(S(=O)(=O)NCCC2=CCCCC2)cc1C(N)=O	VP16 counter 7.9µM, RORgamma inh inconclusive
Cc1nn(C)c2ncc(C(N)=O)c(Oc3ccc(Cl)cc3)c12	none
O=C(Nc1ccccc1O)c1ccc(NC(=O)C2CC2)cc1	p53 reactivation inconclusive
Cc1csc2ncnc(NCCc3ccccn3)c12	VP16 counter 10µM
O=C(N/N=C/c1ccc2c(c1)OCO2)C1COc2ccccc2O1 (stereo unspecified)	none
COCCNC(=S)NC(=O)c1ccc(C(C)(C)C)cc1	VP16 counter 11.2µM, RORgamma inh 2µM (no result: CtBP-E1A blk)
